Shown is part of a subset that was picked to be rich in hits.
Pf Dd2 inh: inhibitors of Plasmodium falciparum Dd2 growth; P. falciparum Dd2 growth, SYBR Green, 72 h; Potency, µM (doses to about 28.9 µM), for the others: at the highest dose activity, negative = inhibition, most hits filed as inhibitors; 4.3% of 120,000 active; AID 1347417; active = well fitted inhibition curve with a large enough effect;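 note: plate controls were DMSO vehicle for no effect and reference drug for full effect; nearly all actives have a fitted effect of over 65% in size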
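Readout: SYBR Green fluorescence, 485 nm excitation, 535 nm emission, after ~16 h lysis at 37C. Before that, Dd2-infected red cells (2.5% hematocrit) grew 72 h with compound, 29 uM top final concentration.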
* hit, by the source's call; i = inactive; [ ] = another dose, or the depositor's remark. Potency is the fitted concentration of half-maximal effect.

SMILES | Pf Dd2 inh
COc1cc(NC(=O)CN2C(=O)c3ccccc3Sc3ccc(C(=O)N4CCCC4)cc32)cc(OC)c1 | 7.9µM*
CN1CCN(C(CN)C2CCCCC2)CC1 (stereo not drawn) | 28µM*
Cc1ccc(CN(C(=O)c2ccco2)c2ccc(CC(=O)N(C)Cc3ccccc3)cc2)cc1 | -27%
COc1cc(OC)nc(N2C[C@H]3OC(=O)N(Cc4ccccc4OC)[C@H]3C2)n1 | 3.5µM*
CC[C@H]1CN(C(=O)Nc2cccc(C(F)(F)F)c2)CC[C@H]1CC(=O)NCc1cccc2ccccc12 | 10%
O=C(c1n[nH]c2ccccc12)N1CCC(c2nc(C3CCOCC3)no2)C1 (stereo not drawn) | i
CN(Cc1ccc(-c2ccccc2)cc1)C(=O)C(C)(C)C | -23%[44.1 µM]
CN1CC2(CCN(CC3CC3)CC2)CC1C(=O)N1CCOCC1 (stereo not drawn) | 26%
CC(C)(C)NC(=O)N1CCCCCNC(=O)CC1c1ccccc1 (stereo not drawn) | -17%
O=C1NCCC[C@@H]1NC(=O)[C@@H]1CN(C(=O)c2cccc(F)c2)CCN1C(=O)c1cccc(F)c1 | 2%
COc1ccc(N2C(=O)C3(CCCCC3)C2C(=O)NCCCN2CCCCC2)cc1 (stereo not drawn) | 11µM*
CC(C)CC(=O)Nc1ccc2nc(SCC(=O)N3CCOCC3)sc2c1 | -13%
CCc1noc(-c2cn(C3CCN(C(=O)c4ccco4)C3)nn2)n1 (stereo not drawn) | i
Cc1ccc(Cn2c(C3CCN(C(=O)c4sccc4C)CC3)n[nH]c2=O)cc1 | -16%
COc1ccc(OC)c(CCNC(=O)c2c(C)oc3ncn(C)c(=O)c23)c1 | -19%
COc1ccc(-c2cc(N3CCC(NC(=O)c4ccc(Cl)cc4)CC3)n[nH]2)cc1 | i
CC(C)c1ccc(NC(=O)Cn2cc(S(=O)(=O)N3CCN(c4ccccc4F)CC3)c3ccccc3c2=O)cc1 | 10µM*
O=C(C[C@H]1NC(=O)c2ccccc2NC1=O)Nc1ccc(C(F)(F)F)cc1 | -17%
COc1ccc(C2C=C(c3ccc(Cl)cc3)Nc3nc(NC(=O)CCC(=O)O)nn32)cc1 (stereo not drawn) | -5%
CN1CCC(C(=O)N2CCC3(CC2)CC(N[S+](C)(=O)[O-])c2ccccc23)CC1 (stereo not drawn) | -12%
O=C(Nc1ccc(N2CCC(NCC(c3ccncc3)N3CCOCC3)CC2)cc1)C1CCCC1 (stereo not drawn) | -9%
CCC1c2nccn2CCCN1C(=O)c1cnc(C)cn1 (stereo not drawn) | 22%
CC1=C(C(=O)OC(C)(C)C)C(c2ccccc2)N2C(CC(=O)N3CCCC3)=CSC2=N1 (stereo not drawn) | -17%
CCN1CCN(c2ccc(C(=O)NCCCc3ccc(OC)cc3)cn2)CC1 | i
CCc1ccccc1NC(=O)NCC1CCOCC1 | 1%
SMILES | Pf Dd2 inh
O=C(c1ccoc1)N1CC(c2nnc(-c3ccncc3)o2)C2(CCOCC2)C1 (stereo not drawn) | 5%
Cn1nccc1C(=O)N1CC(c2ncc3c(-c4ccc(F)cc4)nccn23)C1 | -7%[44.1 µM]
COCCNC(=O)c1nc(-c2cccnc2)c2cnccn12 | 0%[44.1 µM]
CNC(=O)CCn1ncc2cc(OCc3ccccc3-c3c(Cl)cccc3OC)ccc21 | 4µM*
COc1cc2c(cc1OC)C(COc1cc(C)cc(C)c1)N(C(=O)c1ccc(S(=O)(=O)N3CCCC3)cc1)CC2 (stereo not drawn) | 3.2µM*
COCCCNC(=O)C1Cn2cccc2C(=O)N1Cc1ccccc1 (stereo not drawn) | 21%
COC[C@@H]1CN(Cc2ccc(F)cc2F)C[C@H]1C(=O)NC1CC1 | -29%
COc1cccc(C(=O)N2CCC3(CC2)N=C(c2cccc(Br)c2)NO3)c1 | -23%
CC1(NC(=O)C2CC2)CN(Cc2nc(-c3ccccc3)cs2)C1 | i
O=C(N1CCOCC1)N1CCn2c(nnc2-c2cncc(Br)c2)C1 | -8%
COCCNC(=O)[C@@H]1C[C@@H](O)CN1C1CCN(C(=O)C(C)C)CC1 | 4%
Cc1cccc(C(=O)N2CCC(c3noc(CO)n3)C2)c1 (stereo not drawn) | 1%
Cc1ccc(C(=O)N2CC(C(=O)NCCc3ccncc3)C3(CCOCC3)C2)cc1 (stereo not drawn) | 0%
CSc1cccc(NC(=O)Nc2cccc(-c3ccc(N4CCCC4)nn3)c2)c1 | 0%
COc1ccccc1N1CCN(C(=O)Cn2ccn3nc(-c4ccc(F)cc4)c(CO)c3c2=O)CC1 | 8.9µM*
O=S(=O)(c1ccccc1)N1CCC(NCC2(O)CNCCOC2)CC1 (stereo not drawn) | 2%
CN1C(=O)C(c2ccccc2)CC12CCN(C(=O)C1(C(N)=O)CC1)CC2 (stereo not drawn) | -6%
CN1CC(=O)N(c2ccccc2)Cc2c(NCCOc3ccccc3)ncnc21 | i
CCCCN(Cc1ccccc1)Cc1cn[nH]c1-c1ccc(OC)cc1OC | 13µM*
COc1ccc(/C=C/c2nc(C#N)c(N3CCCCCC3)o2)cc1OC | -15%

Screening results as filed in PubChem BioAssay.
